The text below walks through data of publication PMC4336329 (PLoS ONE, 2015).

Among all 310,000 compounds or so, about 2,200 (0.71%) showed an effect of 50% or more. Effects have a minus sign here. For the sample, strong results were picked, then their nearest neighbours and some compounds at random.

The target of this experiment is human ether-à-go-go-related gene (hERG) potassium channel (human, UniProt Q12809). Kind of experiment: primary screen, population patch clamp on CHO cells stably expressing hERG; higher = less effect of the substance.
Sequence of human ether-à-go-go-related gene (hERG) potassium channel (Q12809 whole entry, looked up): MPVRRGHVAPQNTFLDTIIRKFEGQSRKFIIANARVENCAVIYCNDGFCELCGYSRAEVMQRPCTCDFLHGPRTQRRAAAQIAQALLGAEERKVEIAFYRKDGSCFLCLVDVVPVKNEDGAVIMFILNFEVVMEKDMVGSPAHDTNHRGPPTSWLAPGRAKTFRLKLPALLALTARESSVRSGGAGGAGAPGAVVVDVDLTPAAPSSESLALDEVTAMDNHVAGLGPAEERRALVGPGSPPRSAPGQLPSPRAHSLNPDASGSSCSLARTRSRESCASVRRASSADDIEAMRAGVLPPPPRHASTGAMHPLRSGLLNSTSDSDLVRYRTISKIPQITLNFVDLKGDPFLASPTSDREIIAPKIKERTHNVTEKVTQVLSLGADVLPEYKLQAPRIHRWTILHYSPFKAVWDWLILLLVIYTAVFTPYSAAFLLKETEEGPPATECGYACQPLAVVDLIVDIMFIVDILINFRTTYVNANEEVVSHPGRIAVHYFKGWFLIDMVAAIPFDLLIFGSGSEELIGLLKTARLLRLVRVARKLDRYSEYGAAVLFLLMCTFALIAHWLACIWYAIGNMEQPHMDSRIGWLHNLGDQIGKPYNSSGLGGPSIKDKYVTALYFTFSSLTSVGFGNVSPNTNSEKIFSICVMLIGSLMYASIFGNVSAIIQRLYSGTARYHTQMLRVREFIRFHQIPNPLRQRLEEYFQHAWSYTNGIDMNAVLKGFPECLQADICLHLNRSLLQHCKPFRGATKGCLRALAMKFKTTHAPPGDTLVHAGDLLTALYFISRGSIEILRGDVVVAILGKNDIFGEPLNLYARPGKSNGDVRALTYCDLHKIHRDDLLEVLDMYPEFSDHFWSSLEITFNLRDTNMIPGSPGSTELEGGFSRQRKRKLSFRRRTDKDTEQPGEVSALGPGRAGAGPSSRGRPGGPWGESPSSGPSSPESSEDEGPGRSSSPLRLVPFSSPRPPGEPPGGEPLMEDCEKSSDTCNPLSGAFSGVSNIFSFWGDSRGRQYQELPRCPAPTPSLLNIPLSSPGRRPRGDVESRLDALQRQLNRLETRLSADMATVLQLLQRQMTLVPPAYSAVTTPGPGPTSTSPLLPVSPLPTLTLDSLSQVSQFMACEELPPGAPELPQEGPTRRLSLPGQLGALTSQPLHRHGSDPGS
As to `O=C(CCCCCn1c(SCC(=O)c2ccccc2)nc2ccccc2c1=O)NCc1ccco1`, the “hERG current change (%, negative = inhibition) at 1uM” value was determined as 14.7%. In the case of `COc1ccc(S(=O)(=O)N2CCN(C/C=C/c3ccccc3)CC2)cc1F`, the “hERG current change (%, negative = inhibition) at 1uM” value was 8.5%. Turning to `CC(C)CC(C)NC(=O)c1ccc(C(F)(F)F)cc1` (stereo not drawn), the “hERG current change (%, negative = inhibition) at 1uM” value is reported as 10.6%. As for `C/C(=N\NC(=O)c1ccc(Cl)cc1)c1ccccn1`, the figure is 8.17%; as for `O=C(CSc1nnc(-c2cccnc2)n1CCN1CCCCC1)Nc1cccc(Cl)c1`, -80.3%; as for `CN(C)c1ccc(/C=C(\NC(=O)c2ccccc2)C(=O)NCc2ccncc2)cc1`, 4.78%. As for `Cc1[nH]n(-c2ccc([N+](=O)[O-])cc2)c(=O)c1C=NCCN1CCN(C(=O)c2cccc(F)c2)CC1`, the “hERG current change (%, negative = inhibition) at 1uM” value was -78%. Regarding `Cc1nc2scc(-c3ccco3)c2c(=O)n1/N=C/N(C)C`, the “hERG current change (%, negative = inhibition) at 1uM” value came to 5.8%. For `O=C(CSc1nnc(-c2cccnc2)n1-c1ccc(F)cc1)NCc1ccc2c(c1)OCO2`, the “hERG current change (%, negative = inhibition) at 1uM” value was -54.5%. On to `Cc1c(C(=O)N(C)Cc2ccccc2)oc2ccc(S(=O)(=O)N3CCCC3)cc12`, for which the “hERG current change (%, negative = inhibition) at 1uM” value turned out to be -0.449%. As for `COc1cc(S(=O)(=O)Nc2ccccc2N2CCCCC2)ccc1NC(C)=O`, the figure is -4.5%; as for `CCc1ccc(-c2nc(CN3CCC(C(=O)NCCN(CC)c4ccccc4)CC3)c(C)o2)cc1`, -15.6%; as for `Cc1cccc(NC(=O)CN2CCN(C(=O)C3CCCO3)CC2)c1C` (stereo not drawn), 5.32%.

On to `CCc1ccc(OCC(=O)O/N=C(\N)c2cccnc2)cc1`, for which the “hERG current change (%, negative = inhibition) at 1uM” value is given as 0.0916%.

For `CCOC(=O)C1CCCN(c2c(N3CCN(C)CC3)c(=O)c2=O)C1` (stereo not drawn), the “hERG current change (%, negative = inhibition) at 1uM” value came to 10.2%. Regarding `Cc1ccc(S(=O)(=O)N[C@@H](CC(C)C)C(=O)NCc2ccco2)cc1`, the “hERG current change (%, negative = inhibition) at 1uM” value was 3.58%.

In the case of `CC(C)Oc1ccc(CN2CCC(n3nccc3NC(=O)CCc3ccccc3)CC2)cc1`, the “hERG current change (%, negative = inhibition) at 1uM” value was -86.3%.

As to `Cc1ccc2nc3c(cc(C(=O)NC4CCS(=O)(=O)C4)n3Cc3ccccc3)c(=O)n2c1` (stereo not drawn), the “hERG current change (%, negative = inhibition) at 1uM” value was 21.4%. On to `Cc1ccc(/C=C2\SC(=S)N(CCCC(=O)Nc3ccccn3)C2=O)cc1`, for which the “hERG current change (%, negative = inhibition) at 1uM” value is 3.9%. As to `COc1ccc(/C=C/CN2CCN(CC(C)C)C(CCO)C2)cc1` (stereo not drawn), the “hERG current change (%, negative = inhibition) at 1uM” value is recorded as -0.433%. For the molecule `COc1ccc(CN2CCOCCOCCN(Cc3ccc(OC)cc3)CCOCCOCC2)cc1`, the “hERG current change (%, negative = inhibition) at 1uM” value was -84.1%. In the case of `CC1CCC(C(C)C)C(OC(=O)Cn2c(-c3ccc(F)cc3)[n+](C)c3ccccc32)C1.[Cl-]` (stereo not drawn), the “hERG current change (%, negative = inhibition) at 1uM” value is recorded as -53.9%. For the molecule `COc1ccc(CNn2c(-c3cccc(C)c3)nc3ccccc3c2=O)cc1OC`, the “hERG current change (%, negative = inhibition) at 1uM” value is given as -54.8%. On to `COc1ccc(CCNC(=O)c2cc3c(=O)n4cccc(C)c4nc3n(CC3CCCO3)c2=N)cc1` (stereo not drawn), for which the “hERG current change (%, negative = inhibition) at 1uM” value is reported as -79.4%. As for `CCN(CC)S(=O)(=O)c1ccc(C)c(NC(=O)CNCc2ccccc2OC)c1.O=C(O)C(=O)O`, the figure is 20.9%; as for `O=C(C[n+]1ccc(C(=O)N/N=C/c2ccc(Cl)cc2Cl)cc1)c1ccccc1.[Br-]`, -63.3%. Take `CCCC(=O)N1CCN(c2ccc(NC(=O)c3ccc(N4CCCC4)c([N+](=O)[O-])c3)cc2Cl)CC1`: the “hERG current change (%, negative = inhibition) at 1uM” value turned out to be -8.46%. As for `CC(=O)N(C)c1ccc(NC(=O)Nc2ccc(Cl)cc2)cc1`, the figure is 8.67%; as for `Cc1ccc(S(=O)(=O)N2CCC(C(=O)Nc3ncccc3O)CC2)cc1`, -13.8%. With `CC1OC2(OC1C)C(=O)Nc1ccccc12` (stereo not drawn), the “hERG current change (%, negative = inhibition) at 1uM” value worked out at 6.93%. Consider `COc1ccc(CCNC(=O)Nc2ccc(F)cc2F)cc1OC`, for which the “hERG current change (%, negative = inhibition) at 1uM” value is reported as 15.8%.

As for `COc1ccc(-c2csc(NC(=O)CN3C(=O)NC4(CCCC4)C3=O)n2)cc1`, the “hERG current change (%, negative = inhibition) at 1uM” value is given as 1.42%. As to `Cc1cc(-c2ccc(C)c(S(=O)(=O)Nc3cc(C)on3)c2)on1`, the “hERG current change (%, negative = inhibition) at 1uM” value came to 1.77%. The result for `Cc1ccc(C(=O)N/C(=C\c2cccs2)C(=O)NCCCn2ccnc2)cc1` reads -66%; that for `Cc1ccccc1CN1C2=NCCCN2c2ccccc21.Cl`, -27.3%; that for `Cc1ccc(N(CC(=O)NC(C)(C)C)C(=O)CNC(=O)c2cccs2)cc1`, 7.4%. Regarding `COc1ccc(C(C)=O)cc1CN1C(=O)NC2(CCCCCCC2)C1=O`, the “hERG current change (%, negative = inhibition) at 1uM” value worked out at 19.8%. `N=c1c(C(=O)NCCc2ccccc2)cc2c(=O)n3ccccc3nc2n1CC1CCCO1` (stereo not drawn): the “hERG current change (%, negative = inhibition) at 1uM” value is -93.8%.

Consider `CCOC(=O)Cn1ncc2c3ccccc3n(CC(=O)OCC)c2c1=O`, for which the “hERG current change (%, negative = inhibition) at 1uM” value is 13.4%.

As to `COc1ccc(CNC(=O)CSc2nnc(-c3cccnc3)n2N)cc1`, the “hERG current change (%, negative = inhibition) at 1uM” value was 7.27%. The result for `O=C(CSc1nnc(COc2ccc(Cl)cc2)o1)NC1CCCCC1` reads -2.69%. As to `Cc1cc(C)c2cc(C(=O)N3CCC(N4CCCCC4)CC3)[nH]c2c1`, the “hERG current change (%, negative = inhibition) at 1uM” value was -58.8%.

On to `CCn1cc(C(=O)NCC2CCCO2)c2cc(OC)c(OC)cc2c1=O` (stereo not drawn), for which the “hERG current change (%, negative = inhibition) at 1uM” value is 14.8%. `COCCCC1CCN(C(=O)C2CCC(=O)N(CC3CCCCC3)C2)CC1` (stereo not drawn): the “hERG current change (%, negative = inhibition) at 1uM” value is listed as 2.85%. Regarding `Cc1ccc(CNC(=O)c2cnccn2)cc1`, the “hERG current change (%, negative = inhibition) at 1uM” value was 11.4%.
